# Source: publication PMC8384837, “Expanding the binding specificity for RNA recognition by a PUF domain”
# Positions count from the first letter of the chain named.
# What was measured:
# Experiment in all cases: yeast three-hybrid, YBZ-1, SC-Leu-His + 0.5 mM 3-AT, 4 days
# Conditions in all cases: tags: N-Gal4 AD-HA kept; label: inside an RPR1-promoter hybrid RNA with tandem MS2 sites; ssRNA
# [1] = molecular target: PUM1 PUF domain R3-ACR (Homo sapiens, UniProt Q14671 828-1176, C935A;R936C;Q939R)
# How it was run: (§1)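 Each repeat of the Pumilio-1 PUF domain was randomized at its three base-contacting residues, and these libraries were co-expressed from a centromeric plasmid with matching RNA elements in strain YBZ-1. After four days on SC-Leu (input) or SC-Leu-His + 0.5 mM 3-AT (selection), the repeat regions were PCR-amplified and Illumina-sequenced. The interaction score compares variant frequency between input and selection as a log change, computed in log2 with a pseudocount of 1 for absent variants.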
# [2] = molecular target: PUM1 PUF domain R3-RCW (Homo sapiens, UniProt Q14671 828-1176, C935R;R936C;Q939W)
# How it was run: as §1
# [3] = molecular target: PUM1 PUF domain R3-GRL (Homo sapiens, UniProt Q14671 828-1176, C935G;Q939L)
# How it was run: as §1
# [4] = molecular target: PUM1 PUF domain R3-IYD (Homo sapiens, UniProt Q14671 828-1176, C935I;R936Y;Q939D)
# How it was run: as §1
# [5] = molecular target: PUM1 PUF domain R5-TRF (Homo sapiens, UniProt Q14671 828-1176, C1007T;Q1011F)
# How it was run: as §1
# [6] = molecular target: PUM1 PUF domain R5-GRN (Homo sapiens, UniProt Q14671 828-1176, C1007G;Q1011N)
# How it was run: as §1
# [7] = molecular target: PUM1 PUF domain R5-HRR (Homo sapiens, UniProt Q14671 828-1176, C1007H;Q1011R)
# How it was run: as §1
# [8] = molecular target: PUM1 PUF domain R5-KRQ (Homo sapiens, UniProt Q14671 828-1176, C1007K)
# How it was run: as §1
# [9] = molecular target: PUM1 PUF domain R5-KRV (Homo sapiens, UniProt Q14671 828-1176, C1007K;Q1011V)
# How it was run: as §1
# [10] = molecular target: PUM1 PUF domain R8-RGW (Homo sapiens, UniProt Q14671 828-1176, N1122R;Y1123G;Q1126W)
# How it was run: as §1
# [11] = molecular target: T1, PUM1 PUF domain R6-HWL (Homo sapiens, UniProt Q14671 828-1176, N1043H;Y1044W;Q1047L)
# T1 sequence: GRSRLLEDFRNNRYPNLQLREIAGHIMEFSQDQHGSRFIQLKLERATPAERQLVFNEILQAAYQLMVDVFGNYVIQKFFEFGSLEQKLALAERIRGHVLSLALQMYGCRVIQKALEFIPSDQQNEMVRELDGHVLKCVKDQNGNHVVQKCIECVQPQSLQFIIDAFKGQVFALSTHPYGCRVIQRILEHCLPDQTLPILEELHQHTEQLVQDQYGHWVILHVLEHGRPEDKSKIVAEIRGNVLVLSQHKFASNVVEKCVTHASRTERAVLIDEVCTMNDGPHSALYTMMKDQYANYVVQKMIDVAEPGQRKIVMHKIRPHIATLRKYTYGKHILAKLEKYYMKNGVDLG
# How it was run: as §1
# [12] = molecular target: PUM1 PUF domain R4-EYA (Homo sapiens, UniProt Q14671 828-1176, N971E;H972Y;Q975A)
# How it was run: as §1
# [13] = molecular target: T2, PUM1 PUF domain R6-TFA (Homo sapiens, UniProt Q14671 828-1176, N1043T;Y1044F;Q1047A)
# T2 sequence: T1 sequence with H216T, W217F, L220A
# How it was run: as §1
# [14] = molecular target: PUM1 PUF domain R4-RHL (Homo sapiens, UniProt Q14671 828-1176, N971R;Q975L)
# How it was run: as §1
# [15] = molecular target: PUM1 PUF domain R1-RRN (Homo sapiens, UniProt Q14671 828-1176, S863R;Q867N)
# How it was run: as §1
# [16] = molecular target: PUM1 PUF domain R1-YVK (Homo sapiens, UniProt Q14671 828-1176, S863Y;R864V;Q867K)
# How it was run: as §1
# [17] = molecular target: PUM1 PUF domain R7-RTM (Homo sapiens, UniProt Q14671 828-1176, S1079R;N1080T;E1083M)
# How it was run: as §1
# [18] = molecular target: PUM1 PUF domain R7-RGG (Homo sapiens, UniProt Q14671 828-1176, S1079R;N1080G;E1083G)
# How it was run: as §1
# [19] = molecular target: PUM1 PUF domain R1-RKD (Homo sapiens, UniProt Q14671 828-1176, S863R;R864K;Q867D)
# How it was run: as §1
# [20] = molecular target: PUM1 PUF domain R8-KHC (Homo sapiens, UniProt Q14671 828-1176, N1122K;Y1123H;Q1126C)
# How it was run: as §1
sequence,measurement,setting,value
GGCUAGAACUAGUGGAUCCCCCGGCGCCCGGCGGCUCGAGCCCGGGUAAGUGUAAGUAGUCUGCAUGCCGCCGGGCGCCAUGCCUGCAGGUCGACUCUAGAAAACAUG,binding signal,[1],4.11 log2 enrichment (interaction score)
same,binding signal,[2],3 log2 enrichment (interaction score)
GGCUAGAACUAGUGGAUCCCCCGGCGCCCGGCGGCUCGAGCCCGGGUAAGUGUAAUUAGUCUGCAUGCCGCCGGGCGCCAUGCCUGCAGGUCGACUCUAGAAAACAUG,binding signal,[3],0.66 log2 enrichment (interaction score)
same,binding signal,[1],3.08 log2 enrichment (interaction score)
same,binding signal,[2],3.79 log2 enrichment (interaction score)
same,binding signal,[4],2.12 log2 enrichment (interaction score)
GGCUAGAACUAGUGGAUCCCCCGGCGCCCGGCGGCUCGAGCCCGGGUAAGUGUUAAUAGUCUGCAUGCCGCCGGGCGCCAUGCCUGCAGGUCGACUCUAGAAAACAUG,binding signal,[5],3.8 log2 enrichment (interaction score)
same,binding signal,[6],3.83 log2 enrichment (interaction score)
same,binding signal,[7],4.62 log2 enrichment (interaction score)
GGCUAGAACUAGUGGAUCCCCCGGCGCCCGGCGGCUCGAGCCCGGGUAAGUGUCAAUAGUCUGCAUGCCGCCGGGCGCCAUGCCUGCAGGUCGACUCUAGAAAACAUG,binding signal,[8],5.21 log2 enrichment (interaction score)
same,binding signal,[6],1.4 log2 enrichment (interaction score)
same,binding signal,[7],2.4 log2 enrichment (interaction score)
same,binding signal,[9],4.1 log2 enrichment (interaction score)
GGCUAGAACUAGUGGAUCCCCCGGCGCCCGGCGGCUCGAGCCCGGGUAAGUGUAAAUAGUCUGCAUGCCGCCGGGCGCCAUGCCUGCAGGUCGACUCUAGAAAACAUG,binding signal,[8],2.89 log2 enrichment (interaction score)
same,binding signal,[10],2.47 log2 enrichment (interaction score)
same,binding signal,[11],6.48 log2 enrichment (interaction score)
same,binding signal,[5],3.08 log2 enrichment (interaction score)
same,binding signal,[3],2.71 log2 enrichment (interaction score)
same,binding signal,[1],0.84 log2 enrichment (interaction score)
same,binding signal,[6],3.37 log2 enrichment (interaction score)
same,binding signal,[12],2.34 log2 enrichment (interaction score)
same,binding signal,[7],1.38 log2 enrichment (interaction score)
same,binding signal,[13],3.93 log2 enrichment (interaction score)
same,binding signal,[14],3.62 log2 enrichment (interaction score)
same,binding signal,[4],3.08 log2 enrichment (interaction score)
GGCUAGAACUAGUGGAUCCCCCGGCGCCCGGCGGCUCGAGCCCGGGUAAGUGUAAAUCGUCUGCAUGCCGCCGGGCGCCAUGCCUGCAGGUCGACUCUAGAAAACAUG,binding signal,[15],5.26 log2 enrichment (interaction score)
same,binding signal,[16],1.62 log2 enrichment (interaction score)
GGCUAGAACUAGUGGAUCCCCCGGCGCCCGGCGGCUCGAGCCCGGGUAAGUCUAAAUAGUCUGCAUGCCGCCGGGCGCCAUGCCUGCAGGUCGACUCUAGAAAACAUG,binding signal,[17],0.72 log2 enrichment (interaction score)
same,binding signal,[18],1.37 log2 enrichment (interaction score)
GGCUAGAACUAGUGGAUCCCCCGGCGCCCGGCGGCUCGAGCCCGGGUAAGUGUGAAUAGUCUGCAUGCCGCCGGGCGCCAUGCCUGCAGGUCGACUCUAGAAAACAUG,binding signal,[8],0.49 log2 enrichment (interaction score)
same,binding signal,[6],2.92 log2 enrichment (interaction score)
GGCUAGAACUAGUGGAUCCCCCGGCGCCCGGCGGCUCGAGCCCGGGUAAGUGUAAAUGGUCUGCAUGCCGCCGGGCGCCAUGCCUGCAGGUCGACUCUAGAAAACAUG,binding signal,[15],2.89 log2 enrichment (interaction score)
GGCUAGAACUAGUGGAUCCCCCGGCGCCCGGCGGCUCGAGCCCGGGUAAGUGUACAUAGUCUGCAUGCCGCCGGGCGCCAUGCCUGCAGGUCGACUCUAGAAAACAUG,binding signal,[12],0.75 log2 enrichment (interaction score)
GGCUAGAACUAGUGGAUCCCCCGGCGCCCGGCGGCUCGAGCCCGGGUAAGUGUAAAUUGUCUGCAUGCCGCCGGGCGCCAUGCCUGCAGGUCGACUCUAGAAAACAUG,binding signal,[19],2.73 log2 enrichment (interaction score)
same,binding signal,[16],2.55 log2 enrichment (interaction score)
GGCUAGAACUAGUGGAUCCCCCGGCGCCCGGCGGCUCGAGCCCGGGUAAGUGUAUAUAGUCUGCAUGCCGCCGGGCGCCAUGCCUGCAGGUCGACUCUAGAAAACAUG,binding signal,[12],3.44 log2 enrichment (interaction score)
GGCUAGAACUAGUGGAUCCCCCGGCGCCCGGCGGCUCGAGCCCGGGUAAGUUUAAAUAGUCUGCAUGCCGCCGGGCGCCAUGCCUGCAGGUCGACUCUAGAAAACAUG,binding signal,[17],2.58 log2 enrichment (interaction score)
same,binding signal,[18],3.65 log2 enrichment (interaction score)
GGCUAGAACUAGUGGAUCCCCCGGCGCCCGGCGGCUCGAGCCCGGGUAAGCGUAAAUAGUCUGCAUGCCGCCGGGCGCCAUGCCUGCAGGUCGACUCUAGAAAACAUG,binding signal,[20],5.19 log2 enrichment (interaction score)
